Laboratory results published in the supplement of paper PMC11537057.
Where a name gives a salt, the structure may show the parent alone. ± gives the standard deviation of the averaged measurements. Whole data set: some 1,700 compounds, median “cell number in HSV-1-infected wells relative to infected DMSO wells (H2B-RFP signal)” near 100, cut for the highest 2% near 140. The sample as a whole holds a higher share of the highest values than the screen did.

What follows are molecules tested on A549 infected with HSV-1 (assay: cell number in HSV-1-infected wells relative to infected DMSO wells (H2B-RFP signal); higher = more surviving cells (uninfected or antiviral-protected wells give about 200%; low = toxicity)). Conditions: 10 µM; 48 h; MOI: 0.1.
Protocol: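 Selleck FDA-approved library (L1300) screened in duplicate at 10 µM on A549 H2B-mRuby cells in 384-well plates, infected with HSV-1 strain 17 YFP-ICP4 at MOI 0.1 one hour before drug addition. Imaged after 2 days at 37°C. Cell growth (H2B-RFP) and infection (ICP4-YFP) are expressed as % of DMSO-treated wells. Hits: growth >90% and infection <20% of DMSO.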

Row | Compound | cell number in HSV-1-infected wells [%]
1 | CC#CCn1c(N2CCC[C@@H](N)C2)nc2c1c(=O)n(Cc1nc(C)c3ccccc3n1)c(=O)n2C [Linagliptin] | 95.4 ± 6.9
2 | NC(=O)c1ccc(I)c([N+](=O)[O-])c1 [Iniparib (BSI-201)] | 66.8 ± 6.8
3 | NC(=O)c1cc(N2CC2)c([N+](=O)[O-])cc1[N+](=O)[O-] | 74.6 ± 11
4 | Cc1c(C(N)=O)cc([N+](=O)[O-])cc1[N+](=O)[O-] [Dinitolmide] | 145 ± 18
5 | C#Cc1cccc(Nc2ncnc3cc4c(cc23)OCCOCCOCCO4)c1 [Icotinib] | 113 ± 1.4
6 | CCCCCCCCN=c1ccn(CCCCCCCCCCn2ccc(=NCCCCCCCC)cc2)cc1 [Octenidine Dihydrochloride] | 14.6 ± 4.9
7 | CC(=O)OCC(CCn1cnc2cnc(N)nc21)COC(C)=O [Famciclovir] | 104 ± 3.7
8 | Nc1nc(O)c2ncn(CCC(CO)CO)c2n1 [Penciclovir] | 205 ± 4.4
9 | OC[C@H]1O[C@@H](O[C@@H]2[C@@H](CO)OC(O)(CO)[C@H]2O)[C@H](O)[C@@H](O)[C@H]1O (mixture of isomers) [Lactulose] | 115 ± 1.3
10 | CN1CCN(C(c2ccccc2)c2ccccc2)CC1 [Cyclizine 2HCl] | 153 ± 28
11 | C(=C\c1ccccc1)/CN1CCN(C(c2ccccc2)c2ccccc2)CC1 [Cinnarizine] | 117 ± 4.5
12 | CN1CCC(OC(c2ccccc2)c2ccccc2)CC1 [Diphenylpyraline HCl] | 98.9 ± 17
13 | C[N+](C)(C)CCO.O=C([O-])C(O)C(O)C(=O)O (stereo not drawn) [Choline bitartrate] | 124 ± 12
14 | COc1cc(C2Oc3cc([C@H]4Oc5cc(O)cc(O)c5C(=O)[C@@H]4O)ccc3OC2CO)ccc1O (stereo partly drawn) [Silibinin] | 95.4 ± 7
15 | C=C[C@@H]1C[C@]1(NC(=O)[C@@H]1C[C@@H](Oc2ncc(OC)c3ccc(Cl)cc23)CN1C(=O)[C@@H](NC(=O)OC(C)(C)C)C(C)(C)C)C(=O)NS(=O)(=O)C1CC1 [Asunaprevir] | 94.5 ± 22
16 | CCCCc1nc(C)c(CC(=S)N(C)C)c(=O)n1Cc1ccc(-c2ccccc2-c2nnn[nH]2)cc1 [Fimasartan] | 88.2 ± 16
17 | Cc1cn(-c2cc(NC(=O)c3ccc(C)c(Nc4nccc(-c5cnccn5)n4)c3)cc(C(F)(F)F)c2)cn1 [Radotinib] | 64.4 ± 25
18 | N[C@@H](Cc1c[nH]c2ccc(O)cc12)C(=O)O [5-hydroxytryptophan (5-HTP)] | 121 ± 13
19 | CC1(C)CCC(C)(C)c2cc(NC(=O)c3ccc(C(=O)O)cc3)ccc21 [Tamibarotene] | 143 ± 7.9
20 | C=C(c1ccc(C(=O)O)cc1)c1cc2c(cc1C)C(C)(C)CCC2(C)C [Bexarotene] | 85.7 ± 8.3
21 | O=C(O)c1ccc(NC(=O)[C@H](Cc2ccc(O)cc2)NC(=O)c2ccccc2)cc1 [Bentiromide] | 101 ± 29
22 | CCN(CC)C(=O)N1CCN(C)CC1 [Diethylcarbamazine citrate] | 89.5 ± 22
23 | NC(=NCCCCCCN=C(N)N=C(N)Nc1ccc(Cl)cc1)N=C(N)Nc1ccc(Cl)cc1 [Chlorhexidine?2HCl] | 9.11 ± 0.6
24 | Nc1nc(Cl)nc2c1ncn2[C@H]1C[C@H](O)[C@@H](CO)O1 [Cladribine] | 42.1 ± 4.5

Row | Compound | cell number in HSV-1-infected wells [%]
25 | Cc1cn([C@@H]2C[C@@H](O)[C@H](CO)O2)c(=O)[nH]c1=O [Telbivudine] | 102 ± 8.7
26 | Nc1ncn([C@H]2C[C@H](O)[C@@H](CO)O2)c(=O)n1 [Decitabine] | 166 ± 12
27 | O=c1[nH]c(=O)n([C@H]2C[C@H](O)[C@@H](CO)O2)cc1I [Idoxuridine] | 175.6 ± 1.1
28 | O=c1[nH]c(=O)n([C@H]2C[C@H](O)[C@@H](CO)O2)cc1F [Floxuridine] | 53.3 ± 3.6
29 | Nc1ncn([C@@H]2O[C@H](CO)[C@@H](O)[C@H]2O)c(=O)n1 [Azacitidine] | 98.3 ± 4.2
30 | CC[C@H](C)C(=O)O[C@H]1C[C@H](O)C=C2C=C[C@H](C)[C@H](CC[C@@H](O)C[C@@H](O)CC(=O)O)[C@H]21 [Pravastatin sodium] | 95.3 ± 16
31 | NC(=O)c1cn(Cc2c(F)cccc2F)nn1 [Rufinamide] | 120 ± 12
32 | C[C@H]1CNCCCN1S(=O)(=O)c1cccc2cncc(F)c12 [Ripasudil (K-115) hydrochloride dihydrate] | 114 ± 7
33 | N#Cc1cc(-c2n[nH]c(-c3ccncc3)n2)ccn1 [Topiroxostat] | 111 ± 12
34 | Cc1ncc([N+](=O)[O-])n1CC(C)O (stereo not drawn) [Secnidazole] | 99.4 ± 14
35 | NS(=O)(=O)c1cc2c(cc1Cl)N=CNS2(=O)=O [Chlorothiazide] | 114 ± 25
36 | C1N2CN3CN1CN(C2)C3 [Methenamine] | 124 ± 25
37 | COc1ccc2cc(CCC(C)=O)ccc2c1 [Nabumetone] | 97.7 ± 6.2
38 | CN1CCN(CCCN2c3ccccc3Sc3ccc(Cl)cc32)CC1 [Prochlorperazine Dimaleate] | 163 ± 4.8
39 | OCCN1CCN(CCCN2c3ccccc3Sc3ccc(Cl)cc32)CC1 [Perphenazine] | 86.76 ± 0.7
40 | CN1CCN(CCCN2c3ccccc3Sc3ccc(Cl)cc32)CC1 [Prochlorperazine dimaleate salt] | 124 ± 49
41 | CN1CCN(CCCN2c3ccccc3Sc3ccc(C(F)(F)F)cc32)CC1 [Trifluoperazine 2HCl] | 57.5 ± 10
42 | CC(C)C(=O)OCC(=O)[C@@]12O[C@H](C3CCCCC3)O[C@@H]1C[C@H]1[C@@H]3CCC4=CC(=O)C=C[C@]4(C)[C@H]3[C@@H](O)C[C@@]12C [Ciclesonide] | 120 ± 13
43 | Cc1onc(-c2c(F)cccc2Cl)c1C(=O)N[C@@H]1C(=O)N2[C@@H]1SC(C)(C)[C@@H]2C(=O)O [Flucloxacillin sodium] | 111 ± 11
44 | Cc1onc(-c2ccccc2Cl)c1C(=O)N[C@@H]1C(=O)N2[C@@H]1SC(C)(C)[C@@H]2C(=O)O [Cloxacillin Sodium] | 114 ± 15
45 | Cc1onc(-c2c(Cl)cccc2Cl)c1C(=O)N[C@@H]1C(=O)N2[C@@H]1SC(C)(C)[C@@H]2C(=O)O [Dicloxacillin Sodium] | 146 ± 32
46 | C[C@]12CC[C@@H]3c4ccc(O)cc4C[C@@H](CCCCCCCCC[S+]([O-])CCCC(F)(F)C(F)(F)F)[C@H]3[C@@H]1CC[C@@H]2O (stereo partly drawn) [Fulvestrant] | 74.6 ± 24
47 | C[C@@H](O)[C@H]1C(=O)N2C(C(=O)O)=C(S[C@@H]3CN[C@H](CNS(N)(=O)=O)C3)[C@H](C)[C@H]12 [Doripenem] | 124 ± 13
48 | C[C@@H](O)[C@H]1C(=O)N2C(C(=O)O)=C(S[C@@H]3CN[C@H](CNS(N)(=O)=O)C3)[C@H](C)[C@H]12 [Doripenem Hydrate] | 98.3 ± 14
